NPC1 prom act – activates the NPC1 promoter; Huh7 NPC1 promoter luciferase reporter, 24 h; Potency, µM (top dose mostly 9.22 µM), most hits filed as activators; 2.4% of 320,000 active; AID 485313; note: nearly all actives have a fitted effect of over 60% in size
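Luminescence read-out of NPC1 promoter-driven luciferase in stably transfected Huh7 cells; compounds delivered in DMSO and left 24 h at 37C, 5% CO2, qHTS titration format.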
ELG1 genotoxic – inducers of genotoxicity in HEK293T ELG1-luciferase cells; Potency, µM (top dose mostly 46 µM), hits mostly activators; AID 504466; HEK293T ELG1-luciferase reporter, luminescence, 16 h; 1.3% of 330,000 active; note: nearly all actives have a fitted effect of over 60% in size
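Luminescence read-out: rising ELG1-luciferase signal, reflecting elevated ELG1 protein under genetic stress, flags genotoxic compounds. Cells were treated for 16 hr at 37 °C before ONE-Glo detection.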
SMN2 splice enh – enhancers of SMN2 splice variant expression. AID 1458. HEK293 SMN2-luciferase splicing reporter, luminescence, 30-36 h. 2.8% of 210,000 active. Potency, µM (titrated, usually from 46.1 µM), most hits filed as activators; note: nearly all actives have a fitted effect of over 55% in size
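HEK293 cells carry an SMN2 minigene-luciferase reporter in which exon 7 inclusion puts luciferase in frame. Cells were seeded at 2000 cells/well, attached for 10-12 hours, then exposed to compounds for 30-36 hours at 37C before ONE-Glo luminescence.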
FLuc counter – counter-screen for miR-21 project: firefly luciferase inhibitors or activators | purified FLuc, Km substrates, luminescence inhibition | 6.9% of 360,000 active | Potency, µM (series often up to 57.5 µM), usual class: inhibitors | P08659; note: nearly all actives have a fitted effect of over 55% in size
Target sequence (P08659 whole entry, looked up): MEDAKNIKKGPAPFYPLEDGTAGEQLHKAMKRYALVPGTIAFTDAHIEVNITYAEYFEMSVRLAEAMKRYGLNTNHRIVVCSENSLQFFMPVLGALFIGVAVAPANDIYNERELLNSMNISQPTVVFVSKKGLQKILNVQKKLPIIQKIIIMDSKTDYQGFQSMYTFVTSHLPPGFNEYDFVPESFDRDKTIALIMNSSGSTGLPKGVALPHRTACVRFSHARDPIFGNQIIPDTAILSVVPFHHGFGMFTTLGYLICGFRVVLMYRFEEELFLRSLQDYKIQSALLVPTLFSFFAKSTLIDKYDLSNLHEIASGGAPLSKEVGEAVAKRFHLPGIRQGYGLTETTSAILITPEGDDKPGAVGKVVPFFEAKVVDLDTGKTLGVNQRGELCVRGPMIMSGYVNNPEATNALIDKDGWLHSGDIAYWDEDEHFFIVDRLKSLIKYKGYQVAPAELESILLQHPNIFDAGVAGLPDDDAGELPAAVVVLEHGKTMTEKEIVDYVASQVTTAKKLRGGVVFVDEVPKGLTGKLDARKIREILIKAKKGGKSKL
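Biochemical qHTS of compounds, final roughly 60 µM downward over six points, against 10 nM purified firefly luciferase using Km concentrations of substrates (10 uM D-luciferin, 10 uM ATP) in Tris acetate pH 7.5 buffer; luminescence output.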
ELG1 repair inh – inhibitors of ELG1-dependent DNA repair in HEK293T cells; HEK293T ELG1-luciferase reporter, luminescence, 16 h; DNA damage induced by 5-fluorouridine; Potency, µM (top dose mostly 46.1 µM), usual class: inhibitors; 2.3% of 330,000 active; AID 504467; note: nearly all actives have a fitted effect of over 55% in size
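DMSO vehicle served as the neutral condition. Each well held 2,000 cells given 5-fluorouridine plus compound; after 16 hr at 37 °C/5% CO2, ONE-Glo was added and luciferase measured 30 min later.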
Rab9 prom act – activators of Rab9 promoter; AID 485297; Potency, µM (titrated, usually from 9.22 µM), usual class: activators; 2.8% of 320,000 active; Huh7 Rab9 promoter-luciferase reporter, luminescence, 24 h; note: nearly all actives have a fitted effect of over 60% in size
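Measured in stably transfected Huh7 cells bearing a Rab9 promoter–luciferase construct: 24 h compound treatment at 37 °C, followed by luminescence detection.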
ELG1 FLuc counter – luciferase inhibition in cell-free luciferin readout for ELG1 hits; shares compounds with ELG1 repair inh; cell-free firefly luciferase luminescence counter-screen, ViewLux; Potency, µM (highest dose often 46.1 µM), hits mostly inhibitors; 3% of 350 active; AID 624247
ELG1 Luc conf – human ELG1 repair inhibition, luciferase-tagged ELG1 confirmation | 68% of 670 active | shares compounds with ELG1 repair inh | AID 624248 | HEK293T ELG1-luciferase levels, luminescence; cells co-treated with 5-fluorouridine | Potency, µM (top dose mostly 46.1 µM), usual class: inhibitors; note: nearly all actives have a fitted effect of over 55% in size
ELG1-Luc MMS – inhibits ELG1-dependent repair under MMS stimulation in HEK293T cells; Potency, µM (titrated, usually from 46.1 µM), actives largely listed as inhibitors; 53% of 670 active; HEK293T luciferase-tagged ELG1 level, MMS stimulated; shares compounds with ELG1 repair inh; note: nearly all actives have a fitted effect of over 60% in size
ELG1 5-FU – confirmation of ELG1 repair inhibitors: viability with 5FU; shares compounds with ELG1 repair inh; cell viability with 5-FU, ELG1-dependent repair; Potency, µM (highest dose often 46.1 µM), most hits filed as cytotoxic; 670 tested, under 10 active;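 note: ELG1-luc HEK293T cells cotreated with 5-fluorouridine at 10 µM final; viability measured 16 h after compound addition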
ELG1 MMS cell – confirmation of ELG1 repair inhibitors: viability with MMS | Potency, µM (titrated, usually from 46.1 µM), hits mostly cytotoxic | 33% of 670 active | shares compounds with ELG1 repair inh | Cell viability with MMS, ELG1-dependent DNA repair;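 note: ELG1-luc HEK293T cells co-treated with 10 µM MMS; viability read 16 h after compound addition; nearly all actives have a fitted effect of over 60% in size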
Cell viab unstim – unstimulated viability counter-screen for ELG1 repair hits; shares compounds with ELG1 repair inh; cell viability counter-screen, unstimulated, luminescence; Potency, µM (doses to about 45.9 µM), most hits filed as cytotoxic; 8% of 900 active;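 note: compound exposure lasted 16 hours before reading; nearly all actives have a fitted effect of over 55% in size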
FLuc biochem – inhibits purified firefly luciferase, counter-screen for ELG1 hits; Potency, µM (highest dose often 57.5 µM), usual class: inhibitors; 10% of 350 active; shares compounds with ELG1 repair inh; purified firefly luciferase, luminescence counter-screen
Each line names hits and unclear results; the compound was inactive in the other large screens (follow-up assays come after a bar, where shown). An excerpt weighted towards active compounds, which were near 9.4% of everything screened. Calls come from the whole dose curve; as a rule, active = well fitted curve in the direction sought with a large enough effect; inconclusive = small, poorly fitted or top-dose-only effect, or another doubt; inactive = no such curve, though single readings can be large; an effect the other way counts as inactive or inconclusive.

Cn1nc(C(=O)Nc2ccccc2N2CCCC2)c2ccccc2c1=O	ELG1 repair inh inconclusive (no result: SMN2 splice enh)
COc1ccc(-c2nnc3ccc(SCC(=O)Nc4nc5ccc(C)cc5s4)nn23)cc1OC	ELG1 repair inh inconclusive | ELG1 FLuc counter inactive | ELG1 Luc conf 0.32µM | ELG1-Luc MMS inactive | ELG1 5-FU inconclusive | ELG1 MMS cell inactive | Cell viab unstim 28µM | FLuc biochem inactive
Cc1cccc(C)c1N/C=C/c1onc(C)c1[N+](=O)[O-]	none (no result: NPC1 prom act, ELG1 genotoxic, ELG1 repair inh, Rab9 prom act)
Cc1ccc(-c2csc3ncnc(N4CCN(C(=O)c5ccccc5)CC4)c23)cc1	ELG1 repair inh 18µM | ELG1 FLuc counter inconclusive | ELG1 Luc conf 16µM | ELG1-Luc MMS 25µM | ELG1 5-FU inconclusive | ELG1 MMS cell inconclusive | Cell viab unstim inconclusive | FLuc biochem inactive
COc1ccc2c(c1)CCc1c(C(=O)Nc3ccc(C#N)cc3)noc1-2	none (no result: NPC1 prom act, ELG1 genotoxic, ELG1 repair inh, Rab9 prom act)
Cc1cccc(/C=C/c2onc(C)c2S(=O)(=O)N2CCC(C(=O)N3CCCCC3)CC2)c1	ELG1 repair inh 2.9µM (no result: SMN2 splice enh) | ELG1 Luc conf 2.2µM | ELG1-Luc MMS inconclusive | ELG1 5-FU inconclusive | ELG1 MMS cell inactive | Cell viab unstim inactive
O=C(Nc1cccs1)Nc1cc(C(F)(F)F)ccc1Cl	FLuc counter inconclusive (no result: NPC1 prom act, ELG1 genotoxic, ELG1 repair inh, Rab9 prom act)
COc1ccc(-c2nc(-c3cccnc3)no2)cc1	NPC1 prom act 0.63µM, ELG1 genotoxic inconclusive, FLuc counter 2.4µM, ELG1 repair inh inconclusive, Rab9 prom act 0.45µM (no result: SMN2 splice enh) | Cell viab unstim inactive
COC(=O)N1C2=C(c3ccccc3[C@@H]1CC(=O)Nc1ccc3cc4ccccc4cc3c1)[C@@H]1C(=O)N(c3ccccc3)C(=O)[C@@H]1[C@H](C)C2	none (no result: NPC1 prom act, ELG1 genotoxic, FLuc counter, ELG1 repair inh, Rab9 prom act)
Cc1cccc2sc(N(Cc3cccnc3)C(=O)C3COc4ccccc4O3)nc12 (centres undefined)	none (no result: NPC1 prom act, ELG1 genotoxic, SMN2 splice enh, ELG1 repair inh, Rab9 prom act)
Cc1[nH]nc2ncc(C(=O)c3ccccc3O)cc12	ELG1 repair inh 2.5µM | ELG1 Luc conf 3.5µM | ELG1-Luc MMS 10µM | ELG1 5-FU inconclusive | ELG1 MMS cell inconclusive | Cell viab unstim inactive
COc1ccc(Oc2ncc3ncc(=O)n(Cc4ccc(F)cc4)c3n2)cc1	none (no result: NPC1 prom act, ELG1 genotoxic, FLuc counter, ELG1 repair inh, Rab9 prom act)
